Reference: PubChem BioAssay AID1671202 (University of Kansas High Throughput Screening Laboratory, 2021)
Several values for one entry are separate records, joined by “and”; a condition that tells them apart may be missing. Equal entries are not always repeated. Screen size: about 190,000 compounds; about 6,900 (3.6%) were called active. The sample holds actives, similar compounds and a random draw of the others, so the mix is not that of the screen. Cut-off read from the data, not from the text of the source: active = inhibition above about 50%; inactive = the rest. Some compounds were tested as several samples or in several runs, with calls that do not always agree.

Target: Huntingtin (Homo sapiens) (UniProt P42858)
Sequence (P42858 whole entry, looked up, stated change not applied): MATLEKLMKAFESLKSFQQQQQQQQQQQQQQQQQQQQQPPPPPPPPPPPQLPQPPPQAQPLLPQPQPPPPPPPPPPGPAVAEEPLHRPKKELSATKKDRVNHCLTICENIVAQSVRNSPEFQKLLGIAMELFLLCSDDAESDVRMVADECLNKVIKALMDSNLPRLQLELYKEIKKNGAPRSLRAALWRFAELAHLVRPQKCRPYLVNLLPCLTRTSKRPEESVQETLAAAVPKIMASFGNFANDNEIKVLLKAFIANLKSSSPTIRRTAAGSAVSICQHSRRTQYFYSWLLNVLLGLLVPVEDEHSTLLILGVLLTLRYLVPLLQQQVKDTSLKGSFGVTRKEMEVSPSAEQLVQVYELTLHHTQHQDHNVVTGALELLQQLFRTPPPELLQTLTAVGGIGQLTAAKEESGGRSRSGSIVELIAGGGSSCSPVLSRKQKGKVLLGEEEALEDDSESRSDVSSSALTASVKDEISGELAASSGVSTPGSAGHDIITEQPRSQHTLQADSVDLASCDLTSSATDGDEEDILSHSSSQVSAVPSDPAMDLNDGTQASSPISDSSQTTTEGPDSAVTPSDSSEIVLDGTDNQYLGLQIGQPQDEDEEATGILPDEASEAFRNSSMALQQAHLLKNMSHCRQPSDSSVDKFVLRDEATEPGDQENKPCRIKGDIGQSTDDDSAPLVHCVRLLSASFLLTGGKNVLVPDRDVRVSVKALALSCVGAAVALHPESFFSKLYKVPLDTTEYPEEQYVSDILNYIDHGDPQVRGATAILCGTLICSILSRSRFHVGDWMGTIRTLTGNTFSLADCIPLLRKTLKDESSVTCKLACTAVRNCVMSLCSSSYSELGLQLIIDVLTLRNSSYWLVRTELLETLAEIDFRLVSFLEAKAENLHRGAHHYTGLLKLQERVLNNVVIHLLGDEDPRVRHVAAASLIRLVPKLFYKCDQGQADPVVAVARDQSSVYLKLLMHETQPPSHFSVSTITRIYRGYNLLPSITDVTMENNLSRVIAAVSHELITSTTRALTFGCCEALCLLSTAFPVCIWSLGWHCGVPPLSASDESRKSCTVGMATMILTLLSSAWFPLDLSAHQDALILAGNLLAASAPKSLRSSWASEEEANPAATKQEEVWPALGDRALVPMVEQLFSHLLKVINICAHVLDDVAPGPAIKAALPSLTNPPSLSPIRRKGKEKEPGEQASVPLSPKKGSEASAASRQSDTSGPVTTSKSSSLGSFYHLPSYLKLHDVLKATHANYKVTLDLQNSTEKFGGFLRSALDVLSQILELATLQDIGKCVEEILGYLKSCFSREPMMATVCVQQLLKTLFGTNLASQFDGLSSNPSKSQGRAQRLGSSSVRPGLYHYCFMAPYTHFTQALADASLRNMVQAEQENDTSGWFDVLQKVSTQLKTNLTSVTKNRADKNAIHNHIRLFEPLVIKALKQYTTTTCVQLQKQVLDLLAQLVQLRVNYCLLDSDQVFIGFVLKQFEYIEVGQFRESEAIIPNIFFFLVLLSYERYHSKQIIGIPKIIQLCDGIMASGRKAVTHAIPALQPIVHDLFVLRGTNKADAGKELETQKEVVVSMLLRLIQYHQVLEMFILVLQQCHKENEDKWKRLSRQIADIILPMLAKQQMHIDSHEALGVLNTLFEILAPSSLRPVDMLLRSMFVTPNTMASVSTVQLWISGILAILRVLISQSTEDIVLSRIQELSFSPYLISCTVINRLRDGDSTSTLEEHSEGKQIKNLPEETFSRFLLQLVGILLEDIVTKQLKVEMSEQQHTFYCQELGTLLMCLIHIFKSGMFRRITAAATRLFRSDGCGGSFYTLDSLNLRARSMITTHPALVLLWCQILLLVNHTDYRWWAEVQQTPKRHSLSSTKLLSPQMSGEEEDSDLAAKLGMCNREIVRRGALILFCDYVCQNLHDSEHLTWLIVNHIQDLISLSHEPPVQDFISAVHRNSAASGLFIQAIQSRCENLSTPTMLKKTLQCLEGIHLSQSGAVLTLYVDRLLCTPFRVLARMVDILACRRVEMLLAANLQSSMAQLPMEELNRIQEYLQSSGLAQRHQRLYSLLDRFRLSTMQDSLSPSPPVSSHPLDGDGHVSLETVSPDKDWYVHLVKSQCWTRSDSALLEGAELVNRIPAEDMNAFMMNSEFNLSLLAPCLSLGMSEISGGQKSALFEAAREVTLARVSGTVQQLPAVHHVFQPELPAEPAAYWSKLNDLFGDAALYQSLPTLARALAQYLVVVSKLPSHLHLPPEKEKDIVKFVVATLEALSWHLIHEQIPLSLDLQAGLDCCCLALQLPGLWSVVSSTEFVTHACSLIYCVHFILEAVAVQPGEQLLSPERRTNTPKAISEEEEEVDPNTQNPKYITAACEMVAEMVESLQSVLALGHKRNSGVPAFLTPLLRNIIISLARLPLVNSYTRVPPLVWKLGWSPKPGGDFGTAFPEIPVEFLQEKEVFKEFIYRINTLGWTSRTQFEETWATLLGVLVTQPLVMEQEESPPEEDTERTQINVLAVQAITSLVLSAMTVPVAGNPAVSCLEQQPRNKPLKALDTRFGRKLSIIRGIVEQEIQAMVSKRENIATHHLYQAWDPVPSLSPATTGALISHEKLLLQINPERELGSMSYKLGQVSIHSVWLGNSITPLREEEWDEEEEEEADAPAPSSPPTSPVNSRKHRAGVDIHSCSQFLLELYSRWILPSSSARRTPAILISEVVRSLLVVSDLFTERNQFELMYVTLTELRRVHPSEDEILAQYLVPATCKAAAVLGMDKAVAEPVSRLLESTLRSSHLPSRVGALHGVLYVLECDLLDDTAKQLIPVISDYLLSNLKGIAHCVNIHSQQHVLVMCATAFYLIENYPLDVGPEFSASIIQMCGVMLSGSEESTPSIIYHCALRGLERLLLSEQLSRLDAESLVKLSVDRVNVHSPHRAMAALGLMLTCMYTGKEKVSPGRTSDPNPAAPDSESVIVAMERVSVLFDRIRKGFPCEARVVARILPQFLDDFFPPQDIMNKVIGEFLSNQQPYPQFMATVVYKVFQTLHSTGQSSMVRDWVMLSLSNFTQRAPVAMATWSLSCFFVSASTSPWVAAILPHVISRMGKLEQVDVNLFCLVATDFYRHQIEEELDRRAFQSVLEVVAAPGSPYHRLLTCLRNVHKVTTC
Assay: mutant huntingtin-calmodulin interaction inhibitors – biochemical, AlphaScreen, primary screen (AID 1671202);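 for inhibition: 0% = both proteins with DMSO and 100% = one protein alone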
Details: AlphaScreen His-mHTT/GST-CaM binding, luminescence; at 15 µM, stronger effect = higher value

| Compound | inhibition |
| --- | --- |
| COc1ccc(-c2c(C(F)(F)F)oc3cc(O)ccc3c2=O)cc1 | 10% (inactive) and -0.6% (inactive) |
| Cc1nc2c(C(=O)NC3CCCC3)cnn2c(C)c1Cc1cccc(Cl)c1 | 79% (active) |
| CC(C)(C)NC(=O)N1CCC(CNS(=O)(=O)c2ccc(Br)s2)CC1 | -7.3% (inactive) |
| C=CCOC(=O)C1=C(C)NC2=C(C(=O)CC(C)(C)C2)C1c1ccc(OCC)c(OC)c1 (configuration not stated) | -6.9% (inactive) |
| Cc1cccc(NS(=O)(=O)c2ccc3[nH]c4c(c3c2)CCCC4)c1 | 98.9% (active) |
| COc1ccc(C2=NN3C(C2)c2ccccc2OC3c2cccc([N+](=O)[O-])c2)cc1 (configuration not stated) | 10% (inactive) |
| O=C(CCS(=O)(=O)c1ccc(Br)s1)Nc1ccc(F)cc1 | -1% (inactive) |
| O=C(CSCc1ccccc1Cl)NC1CCCCC1 | -5.4% (inactive) |
| NS(=O)(=O)c1ccc(NC(=O)Cc2csc(Nc3ccccn3)n2)cc1 | 33.1% (inactive) |
| COc1ccc(CN2CCN(Cc3cc(OC)c(OC)c(OC)c3)CC2)cc1 | 2.6% (inactive) |
| CCOc1ccc(C(=O)Nc2ccccc2I)cc1[N+](=O)[O-] | 4.6% (inactive) |
| COc1cc(CN2CCN(Cc3cc(OC)c(OC)c(OC)c3)CC2)cc(OC)c1 | -4.6% (inactive) |
| CCOc1cccc2c1OC(c1ccc(OC)c(OC)c1)N1N=C(c3ccco3)CC21 (configuration not stated) | 45% (inactive) |
| COc1ccc(Cl)cc1NC(=O)C1CC(=O)N(c2ccc3c(c2)CCN3C(C)=O)C1 (configuration not stated) | 2.25% (inactive) |
| O=C(c1ccco1)N1CCN(C(=O)C2CC(c3ccc(F)cc3)=NO2)CC1 (configuration not stated) | -6.79% (inactive) |
| CC(=O)c1sc(NC(=O)c2ccccc2[N+](=O)[O-])nc1C | -19.4% (inactive) |
| Cc1ccc(C(=O)Nc2ccc(N(C)C)cc2)cc1C | 59.4% (active) |
| Cc1[nH]c(=O)[nH]c(=O)c1S(=O)(=O)Nc1ccccn1 | -4% (inactive) |
| CCCCC[C@H](C)N1C[C@@H](COCc2ccccc2)Oc2cc(N3CC[C@@H](N(C)C)C3)ccc2S1(=O)=O | 100% (active) |
| CC(C)C(=O)N(C)CC(=O)N1N=C(c2ccc(F)cc2)CC1c1ccc(F)cc1 (configuration not stated) | 29.5% (inactive) |
| O=C(NCCC1=CCCCC1)C1CCCN(Cc2nc(-c3ccncc3)no2)C1 (configuration not stated) | -3.8% (inactive) |
| COc1ccc(OCc2noc(-c3cccc(F)c3)n2)cc1 | -9.7% (inactive) |
| O=C(NC(C(=O)N1CCCCC1)C12CC3CC(CC(C3)C1)C2)c1ccc(F)cc1 (configuration not stated) | 2.5% (inactive) |
| Cc1ccc(F)cc1NC(=O)Cn1c(=O)nc(N2CCCCC2)c2ccccc21 | 12.4% (inactive) |
| O=C(/C=C/c1ccco1)Nc1c2c(nn1-c1ccc(Cl)cc1)CSC2 | 98% (active) |

| Compound | inhibition |
| --- | --- |
| Cc1cccc(NC(=O)c2nc(-c3cccc(F)c3)n3c2CCCCC3)n1 | 43.6% (inactive) |
| CC1C(=O)N(Cc2cn(CC3CCCCC3)nn2)CCS(=O)(=O)N1Cc1ccc(-c2cccc(N(C)C)c2)cc1 (configuration not stated) | 65.9% (active) |
| COc1cc(C(=O)Nc2cccc3nsnc23)cc(OC)c1OC | -8.5% (inactive) |
| CCn1c(=NC(=O)c2ccc(S(=O)(=O)N(C)C)cc2)sc2cc(F)ccc21 | 3% (inactive) |
| CCn1cc2c3c(cccc31)CN(C(=O)Nc1cc(C)ccc1OC)CC2 | 60.9% (active) |
| c1ccc(-c2nnc(N3CCOCC3)c3ccccc23)cc1 | -4.1% (inactive) |
| O=C(c1cccs1)N1C[C@H](n2cc(C3CC3)nn2)[C@@H](O)C[C@@H]1c1ccccc1 | 4.1% (inactive) |
| COc1cc(C(=O)N2CCC(CC(=O)NCc3ccccn3)CC2)cc(OC)c1OC | 19.9% (inactive) |
| CCOC(=O)Nc1ccc2c(c1)CN(C(=O)c1cccs1)CC2 | 2.5% (inactive) |
| CCOc1ccc(-n2c(C)nc3cc(C(=O)NCC(OCC)OCC)ccc32)cc1 | 23% (inactive) |
| O=C(Nc1ccc(NC(=O)c2ccc([N+](=O)[O-])cc2Cl)cc1)c1ccco1 | -2.2% (inactive) |
| Cc1ccc(N2C(=O)C3C4c5ccccc5C(CO)(c5ccccc54)C3C2=O)cc1[N+](=O)[O-] (configuration not stated) | 27% (inactive) |
| COc1ccc(C=C2Oc3cc(OC(C)=O)ccc3C2=O)c(OC)c1OC | 16.2% (inactive) |
| CCCCN(C)C(=O)C1CCCN(c2ncccc2-c2noc(C3CCC3)n2)C1 (configuration not stated) | 23.9% (inactive) |
| COc1ccc(Cl)cc1C(=O)N1CCN(c2ccc3nnc(-c4ccco4)n3n2)CC1 | 72% (active) |
| CCOc1cc(/C=C2\C(=O)NC(=O)N(c3ccc(Br)cc3)C2=O)ccc1O | 5% (inactive) |
| COC(=O)c1ccc(Cl)cc1NC(=O)N1CCOc2ccccc21 | -2.93% (inactive) |
| O=C(NCCc1ccccn1)C1CCN(c2nccn3nc(-c4ccc(F)cc4)cc23)CC1 | 15% (inactive) |
| COc1ccc(C(CCN2CCOCC2)c2c(OC)cc(OC)c3c2OC(=O)CC3c2ccc(OC)cc2)cc1 (configuration not stated) | 71.6% (active) |
| COc1cccc(-c2noc(C3CCCN3C(=O)Nc3ccc4c(c3)OCCO4)n2)c1 (configuration not stated) | 13.9% (inactive) |
| Cc1ccc2nc(/C(C#N)=C/c3cc(Cl)cc4c3OCOC4)[nH]c2c1 | -7% (inactive) |
| O=c1[nH]c2ccc(S(=O)(=O)Nc3ccc(OC(F)(F)F)cc3)cc2o1 | 0% (inactive) |
| CCOc1ccccc1NC(=O)N1CCC(N2CCN(Cc3ccccc3)C2=O)CC1 | 4.68% (inactive) |
| COc1ccc(N=Cc2ccc(Cl)c([N+](=O)[O-])c2)cc1OC | 57% (active) |
| COc1ccc(C2CC(c3cccc(F)c3)=NN2C(=O)CN2CCCCC2)cc1 (configuration not stated) | 36.7% (inactive) |

| Compound | inhibition |
| --- | --- |
| O=C(O)c1ccc(Nc2nc(-c3cccs3)cs2)cc1 | 46.2% (inactive) |
| O=C(Cn1ncn2nc(-c3ccc(Cl)cc3)cc2c1=O)Nc1ccccc1C(F)(F)F | -7.9% (inactive) |
| Clc1ccccc1CN1CCc2nc(Nc3ccc4c(c3)OCO4)ncc2C1 | 87.4% (active) |
| O=S(=O)(NCCN1CCOCC1)c1ccc(I)cc1 | -0.7% (inactive) |
| O=C(CSc1nnc(NC(=O)c2ccccc2F)s1)Nc1ccc(Br)cc1 | 1.2% (inactive) |
| O=C(Nc1ccc(N2CCN(Cc3ccc(F)cc3)CC2)nc1)C1CC1 | 5% (inactive) |
| Cc1nn(-c2ccccc2)c(Cl)c1C(=O)N1CCOCC1 | 1% (inactive) |
| COc1cccc(C=C2Oc3c(ccc(O)c3CN3CCCCC3C)C2=O)c1OC (configuration not stated) | 15.7% (inactive) |
| CCOc1ccccc1N1CCN(CC2CC3C=CC2C3)CC1 (configuration not stated) | 3.9% (inactive) |
| CCNC(=O)c1c(O)c2cccc3c2n(c1=O)CC3 | 0% (inactive) |
| COc1ccc2c(c1)OCC/C2=N\OC(=O)c1cc(Cl)ccc1OC | inactive |
| O=C(c1ccc(F)cc1)N1CCc2nc[nH]c2C1 | -20.2% (inactive) |
| O=C1c2ccccc2C(=O)N1CN(C(=O)c1ccc([N+](=O)[O-])cc1)c1ccc(F)cc1 | 1% (inactive) |
| CNC(=O)C(=O)Nc1ccc(OC)cc1 | 2% (inactive) |
| COC(=O)Oc1c([N+](=O)[O-])cc2oc(=O)sc2c1[N+](=O)[O-] | 53% (active) |
| CC(=O)Nc1c(C)ccc(S(=O)(=O)N2CCCCC2)c1C | 2.7% (inactive) |
| COc1ccc(NC(=O)c2ccc(OC)cc2)cc1 | -2% (inactive) |
| Cc1cccc(-n2nc3c(c2NC(=O)c2cccc(Cl)c2)CS(=O)(=O)C3)c1C | 16% (inactive) |
| CC(=O)N1c2ccccc2NC2=C(C(=O)CC(C)(C)C2)C1c1ccc(N(C)C)cc1 (configuration not stated) | 29.3% (inactive) |
| COc1ccc(/C=C2\SC(=O)N(CN3CCOCC3)C2=O)cc1 | -4% (inactive) |
| Cc1ccccc1Oc1nc(N2CCCC2)nc2c1CN(Cc1ccncc1)CC2 | 17.7% (inactive) |
| CC1(C)CC(=O)C2=C(C1)c1c(ccc3ncccc13)NC2c1ccc([N+](=O)[O-])cc1 (configuration not stated) | 54% (active) |
| CCCNc1cc(N2CCC(CCC(=O)NCc3ccccn3)CC2)ncn1 | 1.6% (inactive) |
| CC(Cc1c[nH]c2ccccc12)NC(=O)c1ccncc1 (configuration not stated) | 2.9% (inactive) and 3% (inactive) |
| O=S(=O)(c1cccs1)N(c1ccccc1)C(F)F | -18.8% (inactive) |

| Compound | inhibition |
| --- | --- |
| O=S(=O)(c1cccc(Cl)c1Cl)N1CCN(c2cc(N3CCCC3)ncn2)CC1 | 2.9% (inactive) |
| COCc1cc(C)nc2sc(C(N)=O)c(N)c12 | -5% (inactive) |
| O=c1c(-c2ccc3c(c2)OCCO3)c(C(F)(F)F)oc2cc(O)cc(O)c12 | 54.5% (active) |
| CC(=O)Nc1cccc(N=Cc2ccc(Cl)cc2Cl)c1 | -2% (inactive) |
| CCNC(=O)C1Cc2ccc(OC)cc2N2CCN(Cc3ccc(Cl)cc3)CC12 (configuration not stated) | 93.9% (active) |
| O=C(Cc1ccc(Cl)cc1)N1CCN(c2ccc(Cl)cc2[N+](=O)[O-])CC1 | 58.1% (active) and 44% (inactive) |
| CCOc1ccc(NC(=O)c2ccc(F)c(S(=O)(=O)NC3CCCCCC3)c2)cc1 | 11% (inactive) |
| CC(C)n1c(COc2ccccc2)nc2ccccc21 | -16% (inactive) |
| CCOc1ccc(C(=O)Nc2cc([N+](=O)[O-])ccc2C)cc1 | -0.3% (inactive) |
| Cc1cccc(C(=O)NCCC2CCN(C(=O)Nc3cccc(Cl)c3)CC2)c1 | -18.9% (inactive) |
| CSc1ccc(N2CC(c3nnc(NC(=O)Cc4ccccc4C)o3)CC2=O)cc1 (configuration not stated) | 68.1% (active) |
| N=C1S/C(=C\c2cccs2)C(=O)N1c1ccc2c(c1)OCO2 | 2% (inactive) |
| Cn1nc(-c2nc(-c3cccc(F)c3)no2)c2c1CCN(C(=O)Cc1cccs1)C2 | 20.1% (inactive) |
| CC(C)C(=O)Nc1ccc(N2CCCN(C(=O)C3CC3)CC2)nc1 | -1% (inactive) |
| Cc1cccc2nnc(N3CCC(C(=O)N4CCOCC4)CC3)n12 | 1.65% (inactive) |
| CCN1CCN(CC(O)COc2ccc(C34CC5CC(CC(C5)C3)C4)cc2)CC1 (configuration not stated) | 50.3% (active) |
| CCCc1cc(C2CCCN2Cc2cn[nH]c2-c2cccc(OC)c2)no1 (configuration not stated) | -7.21% (inactive) |
| Cc1onc(-c2ccccc2)c1C(=O)Nc1ccc(S(N)(=O)=O)cc1 | -0.8% (inactive) |
| CCn1cc2c3c(cccc31)CN(C(=O)c1ccc(OC)cc1)CC2 | 44.1% (inactive) |
| O=C(NCc1ccc(F)cc1)C1CCN(c2cnn(Cc3ccccc3)c(=O)c2)CC1 | 2.29% (inactive) |
| CCC(C)NC(=O)c1ccc2c(c1)nc1n2CCCC1 (configuration not stated) | -4.18% (inactive) |
| Cc1ccnc(NC(c2ccc(O)cc2)c2ccc3ccc(C)nc3c2O)c1 (configuration not stated) | 98% (active) |
